For some of these results: Potency and affinity values are given separately. Calls of active or inactive are those of the source. Unless noted, no rule for the calls is given here.
Tests used:
[1] = antimalarial activity against Dd2 strain (AID 2302;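 active = growth inhibition above 50% at the single 2 µM test dose, taken to imply half-maximal potency below 2 µM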;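 also: 0% = DMSO untreated growth and 100% = chloroquine plus artemisinin killed control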); conditions: P. falciparum Dd2 in RBCs, LDH growth readout, 72 h; at 2 µM; active compounds read high
[2] = human hepatoma cell viability loss – ATP luminescence, cytotoxicity control for P. falciparum antimalarial project, primary screen (AID 2303;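 active = inhibition above 50%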;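 also: 0% = DMSO wells and 100% = digitonin-killed cells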); conditions: HepG2 viability, 24-48 h, at 10 µM, active compounds read high
[3] = molecular target: L-lactate dehydrogenase (Plasmodium falciparum (isolate CDC / Honduras)) (UniProt Q27743); test: PfLDH activity inhibition – cell lysate, 3D7 strain, counter-screen for P. falciparum growth inhibition project (AID 2304);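 also: 0% = vehicle and 100% = reference inhibitor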; conditions: P. falciparum 3D7 crude extract, LDH APAD/NBT absorbance; at 2 µM; active compounds read high
[4] = inhibition of 3D7 malaria parasite growth – strain 3D7 (AID 2306);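 also: 0% = DMSO wells and 100% = chloroquine plus artemisinin control wells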; conditions: P. falciparum 3D7 erythrocytic growth, LDH absorbance, 72 h; at 2 µM; active compounds read high
[5] = molecular target: Calcium-dependent protein kinase 1 (Plasmodium falciparum (isolate 3D7)) (UniProt P62344); test: PfCDPK1 kinase inhibitors, biochemical, TCAMS library (AID 1159585; cut-off not given, nearly all actives have IC50 up to about 0.98 µM;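 also: inhibitors leave more ATP so luminescence rises with inhibition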); conditions: recombinant PfCDPK1, Kinase-Glo ATP depletion luminescence
[6] = molecular target: Plasmodium falciparum protein kinase 6 (PK6, PF3D7_1337100) (UniProt Q8IDW1); test: PfPK6 kinase inhibitors, biochemical, TCAMS library (AID 1159586); conditions: recombinant PfPK6, Kinase-Glo ATP depletion luminescence
[7] = molecular target: Protein kinase 7 (PK7), Plasmodium falciparum 3D7 (PF3D7_0213400) (UniProt Q7YTF7); test: inhibition of Plasmodium PK7 catalytic activity – biochemical, TCAMS antimalarial set, Kinase-Glo luminescence (AID 1159587); conditions: recombinant PfPK7, Kinase-Glo ATP depletion luminescence
[8] = molecular target: Calcium-dependent protein kinase 4 (Plasmodium falciparum (isolate 3D7)) (UniProt Q8IBS5); test: PfCDPK4 kinase inhibitors, biochemical, TCAMS library (AID 1159588; cut-off not given, nearly all actives have IC50 up to about 0.91 µM); conditions: recombinant PfCDPK4, Kinase-Glo ATP depletion luminescence
Chain of Calcium-dependent protein kinase 4 (Plasmodium falciparum (isolate 3D7)) (Q8IBS5 whole entry, looked up): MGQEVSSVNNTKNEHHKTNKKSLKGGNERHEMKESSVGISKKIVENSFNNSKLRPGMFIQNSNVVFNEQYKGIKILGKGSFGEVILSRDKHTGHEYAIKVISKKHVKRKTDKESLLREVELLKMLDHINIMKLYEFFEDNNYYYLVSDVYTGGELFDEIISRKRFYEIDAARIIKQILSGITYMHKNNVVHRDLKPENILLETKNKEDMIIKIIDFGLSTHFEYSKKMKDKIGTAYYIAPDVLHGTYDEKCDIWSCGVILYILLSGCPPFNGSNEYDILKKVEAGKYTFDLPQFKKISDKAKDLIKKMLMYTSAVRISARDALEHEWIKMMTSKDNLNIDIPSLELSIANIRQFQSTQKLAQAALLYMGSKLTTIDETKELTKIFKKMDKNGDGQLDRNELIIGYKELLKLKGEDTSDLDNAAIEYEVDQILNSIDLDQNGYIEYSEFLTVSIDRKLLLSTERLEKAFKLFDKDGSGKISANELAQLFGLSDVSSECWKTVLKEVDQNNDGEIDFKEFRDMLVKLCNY

Chain of L-lactate dehydrogenase (Plasmodium falciparum (isolate CDC / Honduras)) (Q27743 whole entry, looked up): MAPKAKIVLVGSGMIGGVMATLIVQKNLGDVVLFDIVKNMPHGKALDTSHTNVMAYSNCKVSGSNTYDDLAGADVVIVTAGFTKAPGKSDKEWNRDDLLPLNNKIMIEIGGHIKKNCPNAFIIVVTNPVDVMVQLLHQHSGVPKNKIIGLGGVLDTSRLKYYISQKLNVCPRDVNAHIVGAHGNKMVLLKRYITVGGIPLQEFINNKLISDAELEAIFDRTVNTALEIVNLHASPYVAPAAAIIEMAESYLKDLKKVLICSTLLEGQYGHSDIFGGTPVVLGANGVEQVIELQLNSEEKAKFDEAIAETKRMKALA
Chain of Calcium-dependent protein kinase 1 (Plasmodium falciparum (isolate 3D7)) (P62344 whole entry, looked up): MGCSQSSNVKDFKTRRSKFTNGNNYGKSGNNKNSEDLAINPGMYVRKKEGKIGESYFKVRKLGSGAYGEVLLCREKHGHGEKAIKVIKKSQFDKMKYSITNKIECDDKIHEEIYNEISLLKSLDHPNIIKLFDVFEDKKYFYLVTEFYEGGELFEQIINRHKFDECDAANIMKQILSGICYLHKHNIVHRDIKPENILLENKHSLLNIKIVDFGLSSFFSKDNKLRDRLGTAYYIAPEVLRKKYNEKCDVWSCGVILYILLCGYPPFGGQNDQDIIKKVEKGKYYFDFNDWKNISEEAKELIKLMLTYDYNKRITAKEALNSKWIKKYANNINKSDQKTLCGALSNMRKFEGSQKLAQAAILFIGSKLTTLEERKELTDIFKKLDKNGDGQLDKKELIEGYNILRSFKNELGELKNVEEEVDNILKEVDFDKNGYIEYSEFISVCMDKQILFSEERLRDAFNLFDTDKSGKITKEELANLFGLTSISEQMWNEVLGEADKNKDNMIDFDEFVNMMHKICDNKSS
Chain of Protein kinase 7 (PK7), Plasmodium falciparum 3D7 (PF3D7_0213400) (Q7YTF7 1-343): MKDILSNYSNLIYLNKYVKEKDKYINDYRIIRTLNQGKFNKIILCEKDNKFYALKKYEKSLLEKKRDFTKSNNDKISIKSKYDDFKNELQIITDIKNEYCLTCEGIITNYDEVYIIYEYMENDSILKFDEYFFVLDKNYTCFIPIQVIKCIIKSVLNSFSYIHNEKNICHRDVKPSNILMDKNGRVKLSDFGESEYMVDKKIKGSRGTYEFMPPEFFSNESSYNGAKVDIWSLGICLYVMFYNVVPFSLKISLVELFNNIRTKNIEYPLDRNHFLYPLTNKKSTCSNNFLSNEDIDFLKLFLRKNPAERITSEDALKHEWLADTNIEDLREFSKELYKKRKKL
Chain of Plasmodium falciparum protein kinase 6 (PK6, PF3D7_1337100) (Q8IDW1 1-305): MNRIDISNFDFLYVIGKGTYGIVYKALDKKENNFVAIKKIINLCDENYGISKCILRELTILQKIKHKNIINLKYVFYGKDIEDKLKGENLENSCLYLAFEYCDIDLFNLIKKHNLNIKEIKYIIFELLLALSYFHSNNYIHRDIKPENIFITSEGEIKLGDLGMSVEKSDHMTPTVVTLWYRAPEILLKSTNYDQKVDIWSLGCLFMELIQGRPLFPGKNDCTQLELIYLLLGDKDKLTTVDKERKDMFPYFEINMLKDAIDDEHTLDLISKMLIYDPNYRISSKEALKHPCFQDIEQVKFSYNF

CN(C)CCNC(=O)c1cccc(-c2cnc3ccc(NCc4ccc(Cl)c(Cl)c4)nn23)c1
inactive: inhibition [2] 31% | inhibition [3] -2% | outcome [5] | outcome [6] | outcome [7] | outcome [8]
active: growth inhibition [1] 53% | growth inhibition [4] 100%

CS(=O)(=O)CCNc1cc(N2CCc3ncnc(Nc4ccc(OCc5cccc(F)c5)c(Cl)c4)c3C2)ncn1
active: growth inhibition [1] 50% | growth inhibition [4] 96%
inactive: inhibition [2] -17% | inhibition [3] 5% | outcome [5] | outcome [6] | outcome [7] | outcome [8]

CN1CCC(NCc2ccc(-c3cccc(-c4nc5ccccc5[nH]4)c3)cc2)CC1
active: growth inhibition [1] 96% | inhibition [2] 50% | growth inhibition [4] 100%
inactive: inhibition [3] -5% | outcome [5] | outcome [6] | outcome [7] | outcome [8]

CCN(C1CCCCC1)S(=O)(=O)c1ccc(OC)c(N2CCN(C(=O)C(Cl)(Cl)Cl)CC2)c1
active: growth inhibition [1] 85% | growth inhibition [4] 100%
inactive: inhibition [2] 0% | inhibition [3] 3% | outcome [5] | outcome [6] | outcome [7] | outcome [8]

Cc1cc(=O)c(-c2ccc(Oc3ccc(F)cc3)cc2)c(C)[nH]1
inactive: inhibition [2] -3% | inhibition [3] 3% | outcome [5] | outcome [6] | outcome [7] | outcome [8]
active: growth inhibition [1] 59% | growth inhibition [4] 85%

c1ccc(CCNCc2ccc(-c3cccc(-c4nc5ccccc5[nH]4)c3)cc2)nc1
active: growth inhibition [1] 87% | growth inhibition [4] 100%
inactive: inhibition [2] 36% | inhibition [3] 7% | outcome [5] | outcome [6] | outcome [7] | outcome [8]

CCOc1ccc(C(=O)Nc2cc3c(c(C(F)(F)F)c2)CCNC3)cc1Cl
inactive: growth inhibition [1] 1% | inhibition [2] 4% | inhibition [3] -4% | outcome [5] | outcome [6] | outcome [7] | outcome [8]
active: growth inhibition [4] 91%

Cc1ccccc1C1CCN(C2CCC(NC(=O)/C=C/c3cccc(C(F)(F)F)c3)CC2)CC1 (stereo not given)
inactive: inhibition [3] -4% | outcome [5] | outcome [6] | outcome [7] | outcome [8]
active: growth inhibition [1] 54% | inhibition [2] 96% | growth inhibition [4] 100%

COc1ccc2nc3cc(Cl)ccc3c(NCCN(C)C)c2c1
active: growth inhibition [1] 100% | growth inhibition [4] 102%
inactive: inhibition [2] 4% | inhibition [3] -2% | outcome [5] | outcome [6] | outcome [7] | outcome [8]

c1ccn2c(Sc3ncnc4sccc34)ncc2c1
active: growth inhibition [1] 100% | growth inhibition [4] 100%
inactive: inhibition [2] -14% | inhibition [3] 2% | outcome [5] | outcome [6] | outcome [7] | outcome [8]

COc1cccc2cc(C(=O)N[C@@H](CC(C)C)C(=O)Nc3cc(F)ccc3Br)oc12
inactive: growth inhibition [1] 45% | inhibition [2] 7% | inhibition [3] -1% | outcome [5] | outcome [6] | outcome [7] | outcome [8]
active: growth inhibition [4] 87%

COc1ccc(C=CC(=O)Nc2ccc(N3CCCC3)cc2)cc1
active: growth inhibition [4] 81%
inactive: growth inhibition [1] 9% | inhibition [2] -1% | inhibition [3] -1% | outcome [5] | outcome [6] | outcome [7] | outcome [8]

CCNc1cc(C(=O)N[C@@H](Cc2ccccc2)[C@H](O)CNCCc2ccccc2)cc(N2CCCCS2(=O)=O)c1
active: growth inhibition [1] 91% | growth inhibition [4] 98%
inactive: inhibition [2] 14% | inhibition [3] 7% | outcome [5] | outcome [6] | outcome [7] | outcome [8]

COc1ccc(C2=C(Nc3ccc4oc5ccccc5c4c3)c3ccccc3C2=O)cc1
active: growth inhibition [1] 92% | growth inhibition [4] 93%
inactive: inhibition [2] 9% | inhibition [3] 5% | outcome [5] | outcome [6] | outcome [7] | outcome [8]

COCCNCc1nc(-c2ccc3c(Nc4ccc(Cl)cc4F)ccnc3c2)cs1
inactive: inhibition [2] -4% | inhibition [3] -1% | outcome [5] | outcome [6] | outcome [7] | outcome [8]
active: growth inhibition [1] 100% | growth inhibition [4] 101%

O=C(Nc1ccc(Cl)c(Cl)c1)N1CCC(NCc2cccc([N+](=O)[O-])c2)CC1
active: growth inhibition [4] 97%
inactive: growth inhibition [1] 12% | inhibition [2] 8% | inhibition [3] 2% | outcome [5] | outcome [6] | outcome [7] | outcome [8]

CN1CCC(Oc2ccc(CN3CC[C@H](NC(=O)c4cccc(C#N)c4)C3)c3ccccc23)C1 (stereo not given in full)
inactive: growth inhibition [1] 30% | inhibition [2] 10% | inhibition [3] -1% | outcome [5] | outcome [6] | outcome [7] | outcome [8]
active: growth inhibition [4] 97%

COc1cccc(C(=O)Nc2sc3c(c2C(N)=O)CCCC3)c1OC
active: growth inhibition [4] 99%
inactive: growth inhibition [1] 8% | inhibition [2] 6% | inhibition [3] -2% | outcome [5] | outcome [6] | outcome [7] | outcome [8]

O=C(NC1CC1)c1ccc(N2CCOc3ccc(Cl)cc32)s1
inactive: inhibition [2] 8% | inhibition [3] 5% | outcome [5] | outcome [6] | outcome [7] | outcome [8]
active: growth inhibition [1] 73% | growth inhibition [4] 94%

COc1ccc2nccc([C@@H](O)CN3CCC(NCc4nc5cc(F)ccc5o4)CC3)c2c1
inactive: growth inhibition [1] 12% | inhibition [2] 14% | inhibition [3] -8% | outcome [5] | outcome [6] | outcome [7] | outcome [8]
active: growth inhibition [4] 102%

Source: PubChem BioAssay
